Experimental data published in PubChem BioAssay (NCI).
This is part of a sample that, as a whole, favours compounds with a hit. Of some 79,000 tested, about 15% had one in any assay. Unmarked numbers belong to inactive results. The source made the active and inactive calls. Cut-off read from the data, not from the text of the source: active = growth inhibition above about 70%; inactive = the rest.

Experiment: NCI Yeast Anticancer Drug Screen. Data for the rad50 strain (AID 155);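 note: 0% = growth of vehicle-only cultures of the same strain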
Details: S. cerevisiae rad50 strain growth inhibition; at 50.0 µM; stronger effect = higher value
How it was run: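 Yeast carrying a defined DNA repair defect were exposed to test compounds, and growth was compared with vehicle-treated controls to give percent inhibition.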
`C#CC(C)(C)OC(=O)Nc1cccc(Cl)c1` showed a growth inhibition of 12.8%. Work on `CCCCCCCCCCCCCC(=O)OCC(CCS(=O)(=O)O[C@H]1CC[C@@]2(C)C(=CC[C@@H]3C2CC[C@]2(C)C(=O)CCC32)C1)OC(=O)CCCCCCCCCCCCC` (stereo not given in full) yielded a growth inhibition of -32.8%. For `C=CCc1oc(C)nc1CCCC`, the growth inhibition was 0.2%. `O=C(/C=N\O)c1ccccc1[N+](=O)[O-]` showed a growth inhibition of -5.6%. `OC1CCC(c2ccccc2)CC1` (stereo not given) showed a growth inhibition of 29.1%. For `C=C1CC[C@@H]2C(C)(C)CCC[C@@]2(C)[C@@H]1Cc1cc(O)ccc1O`, the growth inhibition was 86.8% (active). For `Cc1ccc(N=Nc2ccc(C)cc2NC(=O)Nc2cc(C)ccc2C)cc1`, the growth inhibition was -3.7%. `Cc1ccc(N2C(=O)CS/C2=C(\C#N)c2nc3ccccc3[nH]2)cc1` showed a growth inhibition of -78.5%. `Cc1cc(Cl)ccc1OCC(=O)OCC(C)(C)[N+](=O)[O-]` showed a growth inhibition of 6.05%. `CCOC(=O)C(=[N+]=[N-])C(=O)c1cc2ccccc2oc1=O` gave a growth inhibition of -19.2%. For `CC(C)C(CC1CCCCC1)C(C)O` (stereo not given), the growth inhibition was -7.65%. Work on `Cc1ccc(-n2nc3c(c(C#N)c2=O)-c2ccccc2C3=O)cc1` yielded a growth inhibition of -27.6%. `CS(=O)(=O)OCC(Cc1ccccc1)N1C(=O)c2ccccc2C1=O` (stereo not given) showed a growth inhibition of 1.3%. Compound `C/C(CCc1ccccc1)=N\Nc1ccc([N+](=O)[O-])cc1[N+](=O)[O-]` has a growth inhibition of -31.9%. With `Cc1cc(=O)n(C)c2ccc(N)cc12` the growth inhibition was -3.85%. In the case of `c1ccc(C2=NC3CCCCC3S2)cc1` (stereo not given), the growth inhibition was 2.95%. In the case of `O=C1OC(c2ccccc2)=CC1(Cc1ccccc1)Cc1ccccc1`, the growth inhibition was 0.2%. Work on `COc1ccccc1C(=O)N/N=C/c1ccccc1Cl` yielded a growth inhibition of 4.25%. For `c1cc(OCC2CO2)ccc1OCC1CO1` (stereo not given), the growth inhibition was 41%. In the case of `C[C@@]1(NC(=O)Cc2ccccc2)C(=O)N2CCS[C@@]21c1ccccc1`, the growth inhibition was 0.4%. Compound `N#CC(CN1CCOCC1)[N+](=O)[O-]` (stereo not given) has a growth inhibition of -2.2%. `COC1NC(=O)Oc2ccccc21` (stereo not given) showed a growth inhibition of -6.25%. Compound `C/C(CC(=O)Nc1cccc([N+](=O)[O-])c1)=N\NC(=O)CC#N` has a growth inhibition of -3.45%. For `O=C1OC(c2ccccc2)(c2ccc(Cl)cc2)CC1/C=C(\c1ccccc1)c1ccc(Cl)cc1` (stereo not given), the growth inhibition was -2%. Compound `CO/C=C/c1cc2c(cc1Br)OCO2` has a growth inhibition of 10.9%. Work on `C=C1C(=O)O[C@H]2[C@H]1CC(=O)/C(C)=C/CC[C@@]1(C)O[C@@H]21` yielded a growth inhibition of 32.7%. `COc1ccc(C2SC(N)=Nc3c2c(C)nn3C(=O)c2ccc(Cl)cc2)cc1` (stereo not given) showed a growth inhibition of 3.7%. `OCc1ccc2[n+](c1)CCC1c3ccccc3NC21` (stereo not given) gave a growth inhibition of -8.35%. Work on `N#Cc1c(-c2ccccc2)cc(-c2ccccc2)[nH]c1=O` yielded a growth inhibition of 18.6%. With `CC(=O)c1cc(-c2ccccn2)c(=O)n2ccccc12` the growth inhibition was 26.1%. `CC(=O)NC(=O)NC1=NCCC(=O)N1CCc1c[nH]c2ccccc12` gave a growth inhibition of 4.35%. For `COC(=NC(C)C)NC(C)C`, the growth inhibition was 6.3%. In the case of `NC(Cc1c[nH]c2ccc(F)cc12)C(=O)O` (stereo not given), the growth inhibition was -4.35%. `COC(=O)c1cc(-c2ccc(OC)cc2)[nH]c(=O)c1C#N` gave a growth inhibition of 20.2%. `CCCCCCCCCCCCCCCCCCCCCCCCCCCCCCCCCCCCSC(=N)N` gave a growth inhibition of 8.25%. In the case of `c1cc2nc(c1)CSCCCCCCCSC2`, the growth inhibition was 2.05%. In the case of `COC(=O)COc1cc2c(cc1C(C)c1ccc(O)cc1)OCO2` (stereo not given), the growth inhibition was 98.8% (active). `O=C(O)c1cc2cc(O)ccc2[nH]1` showed a growth inhibition of 2.6%. With `COc1cc(/C=C/C(=O)c2sc(-n3nc(-c4ccccc4)cc3-c3ccccc3)nc2C)ccc1O` the growth inhibition was 6%. For `CCCCCCCCS(=O)(=O)N(C)C`, the growth inhibition was -18.6%.

Experiment: NCI Yeast Anticancer Drug Screen. Data for the mec2-1 strain (AID 157)
Details: S. cerevisiae mec2-1 strain, at 50.0 µM, stronger effect = higher value
How it was run: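 Strain: mec2-1 (DNA repair/cell cycle alteration). Compound exposure, then growth measured; inhibition expressed relative to vehicle.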
For `C#CC(C)(C)OC(=O)Nc1cccc(Cl)c1`, the growth inhibition was -11.3%. `CCCCCCCCCCCCCC(=O)OCC(CCS(=O)(=O)O[C@H]1CC[C@@]2(C)C(=CC[C@@H]3C2CC[C@]2(C)C(=O)CCC32)C1)OC(=O)CCCCCCCCCCCCC` (stereo not given in full) showed a growth inhibition of -30.9%. In the case of `C=CCc1oc(C)nc1CCCC`, the growth inhibition was -0.1%. Work on `O=C(/C=N\O)c1ccccc1[N+](=O)[O-]` yielded a growth inhibition of -4.85%. Work on `OC1CCC(c2ccccc2)CC1` (stereo not given) yielded a growth inhibition of 11.8%. With `C=C1CC[C@@H]2C(C)(C)CCC[C@@]2(C)[C@@H]1Cc1cc(O)ccc1O` the growth inhibition was 88.6% (active). For `Cc1ccc(N=Nc2ccc(C)cc2NC(=O)Nc2cc(C)ccc2C)cc1`, the growth inhibition was 8.05%. In the case of `Cc1ccc(N2C(=O)CS/C2=C(\C#N)c2nc3ccccc3[nH]2)cc1`, the growth inhibition was -62%. With `Cc1cc(Cl)ccc1OCC(=O)OCC(C)(C)[N+](=O)[O-]` the growth inhibition was 19.1%. With `CCOC(=O)C(=[N+]=[N-])C(=O)c1cc2ccccc2oc1=O` the growth inhibition was 6.85%. For `CC(C)C(CC1CCCCC1)C(C)O` (stereo not given), the growth inhibition was -0.45%. `Cc1ccc(-n2nc3c(c(C#N)c2=O)-c2ccccc2C3=O)cc1` showed a growth inhibition of -4.4%. `CS(=O)(=O)OCC(Cc1ccccc1)N1C(=O)c2ccccc2C1=O` (stereo not given) showed a growth inhibition of 4.05%. For `C/C(CCc1ccccc1)=N\Nc1ccc([N+](=O)[O-])cc1[N+](=O)[O-]`, the growth inhibition was -44.6%. With `Cc1cc(=O)n(C)c2ccc(N)cc12` the growth inhibition was 3.75%. Compound `c1ccc(C2=NC3CCCCC3S2)cc1` (stereo not given) has a growth inhibition of -10.6%. Compound `O=C1OC(c2ccccc2)=CC1(Cc1ccccc1)Cc1ccccc1` has a growth inhibition of -25.4%. With `COc1ccccc1C(=O)N/N=C/c1ccccc1Cl` the growth inhibition was 35.3%. In the case of `c1cc(OCC2CO2)ccc1OCC1CO1` (stereo not given), the growth inhibition was 19.9%. Work on `C[C@@]1(NC(=O)Cc2ccccc2)C(=O)N2CCS[C@@]21c1ccccc1` yielded a growth inhibition of 0.8%. `N#CC(CN1CCOCC1)[N+](=O)[O-]` (stereo not given) showed a growth inhibition of -4.6%. Compound `COC1NC(=O)Oc2ccccc21` (stereo not given) has a growth inhibition of 29.5%. For `C/C(CC(=O)Nc1cccc([N+](=O)[O-])c1)=N\NC(=O)CC#N`, the growth inhibition was -13.3%. `O=C1OC(c2ccccc2)(c2ccc(Cl)cc2)CC1/C=C(\c1ccccc1)c1ccc(Cl)cc1` (stereo not given) showed a growth inhibition of 6.65%. In the case of `CO/C=C/c1cc2c(cc1Br)OCO2`, the growth inhibition was 5.15%. `C=C1C(=O)O[C@H]2[C@H]1CC(=O)/C(C)=C/CC[C@@]1(C)O[C@@H]21` gave a growth inhibition of 21.4%. `COc1ccc(C2SC(N)=Nc3c2c(C)nn3C(=O)c2ccc(Cl)cc2)cc1` (stereo not given) gave a growth inhibition of -14.8%. Work on `OCc1ccc2[n+](c1)CCC1c3ccccc3NC21` (stereo not given) yielded a growth inhibition of -8.75%. In the case of `N#Cc1c(-c2ccccc2)cc(-c2ccccc2)[nH]c1=O`, the growth inhibition was 7.4%. `CC(=O)c1cc(-c2ccccn2)c(=O)n2ccccc12` gave a growth inhibition of 15.5%. Work on `CC(=O)NC(=O)NC1=NCCC(=O)N1CCc1c[nH]c2ccccc12` yielded a growth inhibition of -29%. Compound `COC(=NC(C)C)NC(C)C` has a growth inhibition of -17.2%. `NC(Cc1c[nH]c2ccc(F)cc12)C(=O)O` (stereo not given) showed a growth inhibition of -17.5%. With `COC(=O)c1cc(-c2ccc(OC)cc2)[nH]c(=O)c1C#N` the growth inhibition was 21.1%. Compound `CCCCCCCCCCCCCCCCCCCCCCCCCCCCCCCCCCCCSC(=N)N` has a growth inhibition of 0.45%. In the case of `c1cc2nc(c1)CSCCCCCCCSC2`, the growth inhibition was 45%. For `COC(=O)COc1cc2c(cc1C(C)c1ccc(O)cc1)OCO2` (stereo not given), the growth inhibition was 98.5% (active). Work on `O=C(O)c1cc2cc(O)ccc2[nH]1` yielded a growth inhibition of 3.6%. Compound `COc1cc(/C=C/C(=O)c2sc(-n3nc(-c4ccccc4)cc3-c3ccccc3)nc2C)ccc1O` has a growth inhibition of -13.6%. Compound `CCCCCCCCS(=O)(=O)N(C)C` has a growth inhibition of -24.9%.
